Among the test systems are NCI-H23 lung; NCI-H226 lung; NCI-H322M lung; HOP-62 NSCLC; NCI-H460 lung; HOP-92 NSCLC; NCI-H522 lung; A549/ATCC NSCLC; 786-0 renal; DU-145 prostate; K-562 leukemia; MALME-3M melanoma; MDA-MB-231 breast; RXF 393 renal; SF-268 CNS; SF-295 CNS; SF-539 CNS; UACC-257 melanoma; M14 melanoma.
Common to all, as to experiment: NCI-60 one-dose screen, 48 h (100 = growth as untreated, 0 = no growth, -100 = all killed)
Conditions in all cases: 10 µM unless noted

Compounds without any hit were thinned out: in the full panel of roughly 83,000, 20% have a hit.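 Cell lines were cultured in 96-well plates, exposed to a single compound concentration, and assessed for percent growth 48 hours later.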 Values without a mark were called inactive. Active and inactive are the calls of the source. The calls were made as follows: active = growth percent below 10; inactive = the rest.

As for `CC1CCCN(CCCCCOc2ccc3oc4ccc(Cl)cc4c(=O)c3c2)C1` (configuration not stated), the growth was 78.6% in the assay with NCI-H23 lung; 104% in the assay on NCI-H226 lung; 84.4% with NCI-H322M lung; 85.7% with HOP-62 NSCLC; 54.5% in the assay on NCI-H460 lung; 88.8% in the assay with HOP-92 NSCLC. For the same compound, the growth in the assay on NCI-H522 lung was 71.1%; in the assay on A549/ATCC NSCLC, 76.1%; with 786-0 renal it was 68.2%; in the assay with DU-145 prostate it was 84.7%; in the assay on K-562 leukemia, 16.8%; with MALME-3M melanoma it was 52%. The growth in the assay on MDA-MB-231 breast was 62.3%; in the assay on RXF 393 renal, 72%; with SF-268 CNS it was 81.2%; in the assay on SF-295 CNS, 83.1%; in the assay on SF-539 CNS it was 66.6%; with UACC-257 melanoma it was -17.9% (active). In the assay on M14 melanoma, the growth was -17.5% (active).

For `COc1ccc(C2=NN(c3ccc(S(N)(=O)=O)cc3)C(c3ccc(Cl)cc3)C2)c(O)c1` (configuration not stated), the growth is 63.7% in the assay on NCI-H23 lung; 84.6% in the assay with NCI-H226 lung; 71.6% in the assay with NCI-H322M lung; 90.2% with HOP-62 NSCLC; 45% in the assay with NCI-H460 lung; 58.6% in the assay with HOP-92 NSCLC. Further, the growth in the assay with NCI-H522 lung is 48.8%; with A549/ATCC NSCLC it was 33%; with 786-0 renal, 67.1%; in the assay on DU-145 prostate it was 99.2%; in the assay on K-562 leukemia, 23%; with MALME-3M melanoma, 93.5%. Moreover, the growth is 76.5% in the assay on MDA-MB-231 breast; 45.1% in the assay on RXF 393 renal; 83.8% in the assay on SF-268 CNS; 46.3% with SF-295 CNS; 89.9% in the assay on SF-539 CNS; 57.3% in the assay on UACC-257 melanoma. Further, in the assay with M14 melanoma, the growth is 51.3%.

As for `Cn1c2c(c3ccc(-c4ccn[nH]4)cc3c1=O)C(=O)c1ccccc1-2`, the growth with NCI-H23 lung is 25.3%; in the assay on NCI-H226 lung it was 0.642% (active); in the assay with NCI-H322M lung, 87.3%; in the assay on HOP-62 NSCLC, 17.2%; with NCI-H460 lung, 1.75% (active); in the assay with HOP-92 NSCLC, 79.3%. Also, the growth with NCI-H522 lung is 48.8%; in the assay on A549/ATCC NSCLC it was 8.44% (active); in the assay on 786-0 renal, 12.3%; with DU-145 prostate, 15.9%; in the assay on K-562 leukemia, 17.7%; in the assay on MALME-3M melanoma, 55.8%. For the same compound, the growth in the assay with MDA-MB-231 breast is 86.9%; in the assay with RXF 393 renal it was 91.5%; in the assay on SF-268 CNS, 40.8%; in the assay with SF-295 CNS, 20.5%; with SF-539 CNS, 37.3%; with UACC-257 melanoma, 103%. Besides, the growth in the assay on M14 melanoma is 48.6%.

Take `C=C(C)[C@@H]1CC[C@]2(C(=O)OCCOCCOCC[P+](c3ccccc3)(c3ccccc3)c3ccccc3)CC[C@]3(C)[C@H](CC[C@@H]4[C@@]5(C)CC[C@H](OC(C)=O)C(C)(C)[C@@H]5CC[C@]43C)[C@@H]12`: the growth is -84.6% (active) with NCI-H23 lung; -85.3% (active) in the assay on NCI-H226 lung; -93.8% (active) in the assay with NCI-H322M lung; -84.9% (active) in the assay on HOP-62 NSCLC; -80.5% (active) in the assay with NCI-H460 lung; -87.3% (active) in the assay with HOP-92 NSCLC. Also, the growth in the assay with NCI-H522 lung is -75.2% (active); with A549/ATCC NSCLC it was -88.3% (active); in the assay on 786-0 renal it was -91.6% (active); with DU-145 prostate it was -91.1% (active); in the assay with K-562 leukemia it was -74.3% (active); in the assay on MALME-3M melanoma it was -85.1% (active). In addition, the growth with MDA-MB-231 breast was -91.3% (active); in the assay on RXF 393 renal, -90.4% (active); in the assay with SF-268 CNS it was -74.7% (active); in the assay on SF-295 CNS it was -92% (active); in the assay with SF-539 CNS, -90.9% (active); in the assay on UACC-257 melanoma, -83.4% (active). Moreover, the growth in the assay on M14 melanoma is -83.1% (active).

In the case of `COc1ccc(/C(=N\O)c2cc(C)c(OC)c(C)c2)cc1O`, the growth in the assay with NCI-H23 lung was 45.9%; with NCI-H226 lung it was 60.6%; in the assay with NCI-H322M lung, 48.3%; with HOP-62 NSCLC, 39.8%; with NCI-H460 lung, 9.22% (active); in the assay with HOP-92 NSCLC, 54.1%. The growth with NCI-H522 lung is -11.4% (active); in the assay on A549/ATCC NSCLC, 22.2%; with 786-0 renal, 35.3%; in the assay with DU-145 prostate, 29.4%; in the assay with K-562 leukemia, 12%; with MALME-3M melanoma it was 67%. Besides, the growth was 24.8% with MDA-MB-231 breast; 62.9% in the assay on RXF 393 renal; 30.4% in the assay with SF-268 CNS; 29.7% with SF-295 CNS; 2.65% (active) with SF-539 CNS; 70% in the assay on UACC-257 melanoma. The growth in the assay with M14 melanoma was 13.6%.

On to `Clc1ccc2c(NCCCNC3CCCCC3)ccnc2c1`, for which the growth in the assay with NCI-H23 lung is 112%; with NCI-H226 lung, 108%; in the assay with NCI-H322M lung, 101%; in the assay on HOP-62 NSCLC it was 91.1%; with NCI-H460 lung, 104%; in the assay with HOP-92 NSCLC, 80.4%. For the same compound, the growth in the assay with NCI-H522 lung was 107%; with A549/ATCC NSCLC it was 120%; with 786-0 renal, 68.5%; in the assay with DU-145 prostate, 101%; in the assay with K-562 leukemia, 70.3%; with MALME-3M melanoma, 116%. For the same compound, the growth in the assay with MDA-MB-231 breast was 94.1%; with RXF 393 renal, 82.6%; with SF-268 CNS, 103%; in the assay on SF-295 CNS, 55.1%; with SF-539 CNS, 101%; in the assay with UACC-257 melanoma, 107%. Besides, the growth in the assay on M14 melanoma is 89.8%.

`O=C(/C(=C/c1ccc([N+](=O)[O-])cc1)SCc1ccc(Cl)cc1)c1ccc(F)cc1`: the growth was 57% with NCI-H23 lung; 66.7% in the assay with NCI-H226 lung; 100% with NCI-H322M lung; 68.7% with HOP-62 NSCLC; 83.1% with NCI-H460 lung; 80.3% with HOP-92 NSCLC. For the same compound, the growth in the assay with NCI-H522 lung is -1.33% (active); in the assay with A549/ATCC NSCLC, 80.5%; in the assay with 786-0 renal it was 76.9%; in the assay with DU-145 prostate, 86.3%; with K-562 leukemia, 1.3% (active); in the assay with MALME-3M melanoma, 85.7%. Moreover, the growth in the assay on MDA-MB-231 breast was 56.3%; in the assay on RXF 393 renal, 92%; in the assay with SF-268 CNS, 76.1%; in the assay on SF-295 CNS, 84.9%; with SF-539 CNS, 88.6%; with UACC-257 melanoma it was 92.5%. For the same compound, the growth in the assay with M14 melanoma was 47.3%.

`Cc1cc(Cl)cc(CN(Cc2ccccc2)Cc2c(O)ccc3ccccc23)c1O`: the growth is 93.6% with NCI-H23 lung; 104% in the assay with NCI-H226 lung; 95.7% in the assay on NCI-H322M lung; 92.3% in the assay on HOP-62 NSCLC; 104% in the assay on NCI-H460 lung; 83.7% in the assay on HOP-92 NSCLC. The growth with NCI-H522 lung was 83%; with A549/ATCC NSCLC it was 98%; with 786-0 renal it was 103%; in the assay on DU-145 prostate, 98.1%; in the assay on K-562 leukemia, 101%; with MALME-3M melanoma, 96.7%. In addition, the growth was 100% in the assay with MDA-MB-231 breast; 109% in the assay on RXF 393 renal; 90.8% in the assay on SF-268 CNS; 104% in the assay on SF-295 CNS; 103% with SF-539 CNS; 100% in the assay with UACC-257 melanoma. Also, the growth in the assay with M14 melanoma was 104%.

The values are drawn from PubChem BioAssay (NCI).
